Data taken from the supplement of paper PMC10849652.
Targets with a hit are over-represented here; the source holds about 8,800 in all. About 0.5% of all pairs of compound and target were hits.

Assays:
Assay in all cases: log2 fold change, soluble protein after heating vs DMSO (PISA); higher = thermal stabilisation; K562 lysate, 10 uM; active = over 0.2 and 3.5 SD of the protein, either way, in both replicates (recomputed)
[1] = compound: NCC(=O)Nc1ccc(-n2nc(C(F)(F)F)cc2-c2ccc3c(ccc4ccccc43)c2)cc1
In short: (§1)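 Pellets of K562 cells were dounce-homogenised in PBS pH 7.4 with 1 mM MgCl2, and the crude extract was held at 1 mg/mL protein for a 30 min treatment with 10 μM compound. Aliquots were heated for 3 min over 48°C-58°C and pooled before NP-40 was added to 0.5% at 4°C. The supernatant from 21,000xg for 90 min was quantified by TMTpro 16plex LC-MS/MS with channel sums equalised. Values are reported from duplicates as log-two fold change in thermal stability relative to solvent controls.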

vorinostat = compound: O=C(CCCCCCC(=O)Nc1ccccc1)NO [vorinostat]
In short: as §1

silmitasertib = compound: O=C(O)c1ccc2c(c1)nc(Nc1cccc(Cl)c1)c1ccncc12 [silmitasertib]
In short: as §1

[2] = compound: O=C1NC(=O)C(c2cnc3ccccn23)=C1c1cn2c3c(cc(F)cc13)CN(C(=O)N1CCCCC1)CC2
In short: as §1

entospletinib = compound: c1cn2cc(-c3ccc4cn[nH]c4c3)nc(Nc3ccc(N4CCOCC4)cc3)c2n1 [entospletinib]
In short: as §1

Chain of UniProt Q99758 (Q99758 whole entry, looked up): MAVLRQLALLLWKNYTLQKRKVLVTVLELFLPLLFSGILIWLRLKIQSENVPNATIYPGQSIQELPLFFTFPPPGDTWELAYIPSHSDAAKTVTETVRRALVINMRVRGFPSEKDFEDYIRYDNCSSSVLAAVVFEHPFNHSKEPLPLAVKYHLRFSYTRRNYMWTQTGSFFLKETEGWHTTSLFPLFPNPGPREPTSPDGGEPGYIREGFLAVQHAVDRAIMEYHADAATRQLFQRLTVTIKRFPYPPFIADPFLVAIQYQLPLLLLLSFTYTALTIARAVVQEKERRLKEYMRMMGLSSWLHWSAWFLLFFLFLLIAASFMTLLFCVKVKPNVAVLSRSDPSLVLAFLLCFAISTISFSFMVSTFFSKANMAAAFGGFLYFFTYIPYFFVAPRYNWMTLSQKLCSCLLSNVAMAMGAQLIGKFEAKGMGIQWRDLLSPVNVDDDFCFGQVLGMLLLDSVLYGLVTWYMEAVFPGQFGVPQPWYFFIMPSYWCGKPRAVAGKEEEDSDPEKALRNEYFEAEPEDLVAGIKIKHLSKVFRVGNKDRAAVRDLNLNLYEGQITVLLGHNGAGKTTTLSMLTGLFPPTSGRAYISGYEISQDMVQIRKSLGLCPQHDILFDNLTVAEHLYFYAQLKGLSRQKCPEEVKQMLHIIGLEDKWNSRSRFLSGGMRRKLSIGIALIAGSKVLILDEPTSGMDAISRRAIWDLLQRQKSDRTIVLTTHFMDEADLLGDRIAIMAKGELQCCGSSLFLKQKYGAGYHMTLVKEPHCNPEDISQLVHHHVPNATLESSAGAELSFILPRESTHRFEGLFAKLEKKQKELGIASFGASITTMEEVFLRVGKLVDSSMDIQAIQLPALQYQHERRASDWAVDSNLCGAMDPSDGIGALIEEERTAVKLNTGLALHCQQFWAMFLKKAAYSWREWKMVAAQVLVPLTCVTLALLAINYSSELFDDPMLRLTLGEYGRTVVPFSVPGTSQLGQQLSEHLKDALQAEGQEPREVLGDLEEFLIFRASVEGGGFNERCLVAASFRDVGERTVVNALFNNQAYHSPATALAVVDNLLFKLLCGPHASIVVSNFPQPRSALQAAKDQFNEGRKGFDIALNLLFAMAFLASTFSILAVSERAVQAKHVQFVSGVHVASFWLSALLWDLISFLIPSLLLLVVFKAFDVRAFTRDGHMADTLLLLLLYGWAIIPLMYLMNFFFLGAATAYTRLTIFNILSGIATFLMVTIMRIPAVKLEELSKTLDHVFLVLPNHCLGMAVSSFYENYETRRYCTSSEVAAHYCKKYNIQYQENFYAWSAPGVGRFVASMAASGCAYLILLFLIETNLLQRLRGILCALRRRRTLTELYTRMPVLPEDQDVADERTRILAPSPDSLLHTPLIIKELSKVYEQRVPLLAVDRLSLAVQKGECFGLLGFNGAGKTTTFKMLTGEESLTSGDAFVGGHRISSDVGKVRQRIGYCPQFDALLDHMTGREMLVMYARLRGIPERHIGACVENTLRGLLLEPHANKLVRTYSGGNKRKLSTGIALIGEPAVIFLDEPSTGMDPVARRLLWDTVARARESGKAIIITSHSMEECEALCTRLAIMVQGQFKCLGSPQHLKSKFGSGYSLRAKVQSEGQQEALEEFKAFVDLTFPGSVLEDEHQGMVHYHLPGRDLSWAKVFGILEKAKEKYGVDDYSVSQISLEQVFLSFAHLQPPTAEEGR
Chain of UniProt Q96P48 (Q96P48 whole entry, looked up): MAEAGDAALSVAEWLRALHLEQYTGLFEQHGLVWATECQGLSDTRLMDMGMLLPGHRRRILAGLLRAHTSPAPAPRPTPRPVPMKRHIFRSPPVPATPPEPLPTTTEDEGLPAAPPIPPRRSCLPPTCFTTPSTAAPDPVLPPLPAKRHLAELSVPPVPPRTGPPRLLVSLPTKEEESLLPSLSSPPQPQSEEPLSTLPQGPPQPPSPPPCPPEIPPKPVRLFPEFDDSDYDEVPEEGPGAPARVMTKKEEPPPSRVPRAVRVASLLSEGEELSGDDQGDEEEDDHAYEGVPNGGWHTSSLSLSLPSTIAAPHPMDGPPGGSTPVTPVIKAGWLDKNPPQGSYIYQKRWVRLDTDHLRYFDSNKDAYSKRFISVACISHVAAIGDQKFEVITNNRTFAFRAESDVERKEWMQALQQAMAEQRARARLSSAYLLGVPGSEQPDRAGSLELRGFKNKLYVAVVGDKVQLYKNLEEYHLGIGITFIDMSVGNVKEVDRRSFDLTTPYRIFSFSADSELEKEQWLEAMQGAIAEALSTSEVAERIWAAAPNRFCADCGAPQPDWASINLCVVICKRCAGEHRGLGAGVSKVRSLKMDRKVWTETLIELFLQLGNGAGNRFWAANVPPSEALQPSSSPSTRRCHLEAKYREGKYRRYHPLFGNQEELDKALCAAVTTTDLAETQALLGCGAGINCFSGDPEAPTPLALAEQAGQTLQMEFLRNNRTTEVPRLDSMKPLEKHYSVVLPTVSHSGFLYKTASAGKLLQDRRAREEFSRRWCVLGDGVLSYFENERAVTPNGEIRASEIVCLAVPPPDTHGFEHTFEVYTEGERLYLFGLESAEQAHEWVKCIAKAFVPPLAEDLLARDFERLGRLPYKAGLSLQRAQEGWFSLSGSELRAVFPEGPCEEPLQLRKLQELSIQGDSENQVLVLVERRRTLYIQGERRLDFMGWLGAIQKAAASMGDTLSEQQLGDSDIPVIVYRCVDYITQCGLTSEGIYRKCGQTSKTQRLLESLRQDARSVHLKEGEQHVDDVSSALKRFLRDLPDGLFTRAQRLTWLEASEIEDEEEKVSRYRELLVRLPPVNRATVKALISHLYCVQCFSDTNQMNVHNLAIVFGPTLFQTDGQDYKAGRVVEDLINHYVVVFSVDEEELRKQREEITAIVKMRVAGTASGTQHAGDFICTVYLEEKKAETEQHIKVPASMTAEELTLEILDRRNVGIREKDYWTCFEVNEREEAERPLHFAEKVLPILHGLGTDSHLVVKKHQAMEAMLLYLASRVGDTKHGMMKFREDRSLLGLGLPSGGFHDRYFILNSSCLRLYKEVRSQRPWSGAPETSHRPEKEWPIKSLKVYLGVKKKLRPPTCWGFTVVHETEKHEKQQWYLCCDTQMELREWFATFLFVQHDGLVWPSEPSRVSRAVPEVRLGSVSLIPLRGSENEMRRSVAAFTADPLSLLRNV
Chain of UniProt Q12904 (Q12904 whole entry, looked up): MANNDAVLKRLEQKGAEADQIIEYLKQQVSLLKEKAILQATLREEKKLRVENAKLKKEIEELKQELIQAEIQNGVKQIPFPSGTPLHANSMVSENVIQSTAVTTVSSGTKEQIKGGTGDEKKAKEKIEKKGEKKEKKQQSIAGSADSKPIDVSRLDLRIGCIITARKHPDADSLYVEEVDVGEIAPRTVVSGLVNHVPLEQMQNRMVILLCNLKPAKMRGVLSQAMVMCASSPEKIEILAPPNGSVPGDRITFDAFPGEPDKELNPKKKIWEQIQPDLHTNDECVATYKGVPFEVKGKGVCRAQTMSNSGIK
Chain of UniProt Q9UJX3 (Q9UJX3 whole entry, looked up): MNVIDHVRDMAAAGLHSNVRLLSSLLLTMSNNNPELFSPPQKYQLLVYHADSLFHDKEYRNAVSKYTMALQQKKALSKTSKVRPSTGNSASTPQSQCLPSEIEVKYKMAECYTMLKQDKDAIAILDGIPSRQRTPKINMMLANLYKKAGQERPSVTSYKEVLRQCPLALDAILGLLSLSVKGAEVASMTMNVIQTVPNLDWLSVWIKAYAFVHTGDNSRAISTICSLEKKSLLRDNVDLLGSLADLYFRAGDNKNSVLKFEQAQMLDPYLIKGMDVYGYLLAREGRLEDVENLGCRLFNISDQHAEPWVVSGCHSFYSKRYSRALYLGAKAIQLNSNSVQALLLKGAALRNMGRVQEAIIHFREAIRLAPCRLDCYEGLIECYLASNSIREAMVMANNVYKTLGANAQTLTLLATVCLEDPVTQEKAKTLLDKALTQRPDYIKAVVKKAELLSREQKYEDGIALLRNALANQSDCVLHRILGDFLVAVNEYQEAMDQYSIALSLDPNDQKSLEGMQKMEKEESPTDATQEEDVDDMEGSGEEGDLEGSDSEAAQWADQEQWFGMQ
Chain of UniProt P78536 (P78536 whole entry, looked up): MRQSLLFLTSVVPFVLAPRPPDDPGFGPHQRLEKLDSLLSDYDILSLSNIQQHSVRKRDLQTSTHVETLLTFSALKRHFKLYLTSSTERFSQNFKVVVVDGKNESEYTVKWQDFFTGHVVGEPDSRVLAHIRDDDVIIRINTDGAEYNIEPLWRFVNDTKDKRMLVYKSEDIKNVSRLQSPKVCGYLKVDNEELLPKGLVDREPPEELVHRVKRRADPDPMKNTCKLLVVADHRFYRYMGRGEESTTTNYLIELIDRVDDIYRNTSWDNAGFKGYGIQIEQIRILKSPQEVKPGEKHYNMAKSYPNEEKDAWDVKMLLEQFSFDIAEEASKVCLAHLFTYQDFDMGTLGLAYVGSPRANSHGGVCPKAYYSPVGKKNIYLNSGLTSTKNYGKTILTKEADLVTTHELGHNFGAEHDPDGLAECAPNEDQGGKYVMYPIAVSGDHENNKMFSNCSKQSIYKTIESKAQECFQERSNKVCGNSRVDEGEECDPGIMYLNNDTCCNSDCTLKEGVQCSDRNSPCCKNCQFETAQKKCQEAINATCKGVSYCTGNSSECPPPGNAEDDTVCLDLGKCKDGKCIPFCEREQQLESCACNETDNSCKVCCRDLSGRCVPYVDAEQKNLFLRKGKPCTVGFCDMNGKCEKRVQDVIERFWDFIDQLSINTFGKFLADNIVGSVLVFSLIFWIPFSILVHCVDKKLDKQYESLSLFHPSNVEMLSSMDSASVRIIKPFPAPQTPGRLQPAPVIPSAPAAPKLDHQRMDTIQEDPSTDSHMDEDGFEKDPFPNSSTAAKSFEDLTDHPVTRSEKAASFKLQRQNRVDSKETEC

Target | log2 fold change [1] | log2 fold change (vorinostat) | log2 fold change (silmitasertib) | log2 fold change [2] | log2 fold change (entospletinib)
ANAPC7 (UniProt Q9UJX3) | -0.035 (inactive) | -0.218 (active) | 0.023 (inactive) | 0.007 (inactive) | 0.046 (inactive)
AIMP1 isoform 2 (UniProt Q12904) | -0.01 (inactive) | -0.235 (active) | 0.02 (inactive) | 0.007 (inactive) | 0.02 (inactive)
ABCA3 (UniProt Q99758) | -0.157 (inactive) | 0.087 (inactive) | -0.062 (inactive) | 0 (inactive) | 0.28 (inactive)
ADAM17 (UniProt P78536) | 0.014 (inactive) | 0.089 (inactive) | -0.006 (inactive) | 0.042 (inactive) | 0.014 (inactive)
ACIN1 (UniProt E7EQT4) | 0.076 (inactive) | 0.079 (inactive) | -0.013 (inactive) | -0.013 (inactive) | 0.021 (inactive)
AMD1 (UniProt P17707) | 0.071 (inactive) | -0.076 (inactive) | 0.062 (inactive) | 0.499 (inactive) | 0.211 (inactive)
ARAP1 (UniProt Q96P48) | -0.04 (inactive) | -0.379 (active) | 0.017 (inactive) | -0.014 (inactive) | -0.012 (inactive)
AKT2 (UniProt P31751) | -0.021 (inactive) | -0.175 (inactive) | 0.011 (inactive) | -0.019 (inactive) | 0.008 (inactive)
